# Only a selection was taken, and the strongest signals are over-represented in it overall.
# Tests used:
# Test in all cases: glycan array binding signal (z-score within array); higher = stronger binding
# Conditions in all cases: glycan notation: IUPAC condensed, linker removed
# [1] = target: Fuc(a1-2)Gal(b1-3)GalNAc(a1-3)[Fuc(a1-2)]Gal(b1-4)GlcNAc
# Method in brief: (§1)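 Negative Z-scores can be read as non-binding. The Z-score is calculated within each array and then averaged across arrays of one protein sequence at different concentrations or buffers and across linkers. Arrays, 3228 in all, were curated from the Consortium for Functional Glycomics database and kept only where the protein sequence was available.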
# [2] = target: Fuc(a1-2)Gal(b1-4)GlcNAc(b1-3)Gal(b1-4)GlcNAc(b1-2)Man(a1-3)[Fuc(a1-2)Gal(b1-4)GlcNAc(b1-3)Gal(b1-4)GlcNAc(b1-2)Man(a1-6)]Man(b1-4)GlcNAc(b1-4)GlcNAc
# Method in brief: as §1
# [3] = target: Fuc(a1-2)[Gal(a1-3)]Gal(b1-4)[Fuc(a1-3)]GlcNAc(b1-3)GalNAc
# Method in brief: as §1
# [4] = target: Fuc(a1-2)[GalNAc(a1-3)]Gal(b1-3)GalNAc(a1-3)[Fuc(a1-2)]Gal(b1-4)GlcNAc
# Method in brief: as §1
# [5] = target: Fuc(a1-2)[GalNAc(a1-3)]Gal(b1-4)GlcNAc(b1-2)Man(a1-3)[Fuc(a1-2)[GalNAc(a1-3)]Gal(b1-4)GlcNAc(b1-2)Man(a1-6)]Man(b1-4)GlcNAc(b1-4)GlcNAc
# Method in brief: as §1
# [6] = target: Fuc(a1-2)[GalNAc(a1-3)]Gal(b1-4)[Fuc(a1-3)]GlcNAc(b1-3)GalNAc
# Method in brief: as §1
# [7] = target: Fuc(a1-3)[Gal(b1-4)]Glc6S
# Method in brief: as §1
# [8] = target: Fuc(a1-3)[Gal(b1-4)]GlcNAc
# Method in brief: as §1
# [9] = target: Gal(a1-3)Gal(b1-3)[Fuc(a1-4)]GlcNAc(b1-2)Man(a1-3)[Gal(a1-3)Gal(b1-3)[Fuc(a1-4)]GlcNAc(b1-2)Man(a1-6)]Man(b1-4)GlcNAc(b1-4)GlcNAc
# Method in brief: as §1
# [10] = target: Gal(a1-3)Gal(b1-4)[Fuc(a1-3)]GlcNAc(b1-2)Man(a1-3)[Gal(a1-3)Gal(b1-4)[Fuc(a1-3)]GlcNAc(b1-2)Man(a1-6)]Man(b1-4)GlcNAc(b1-4)GlcNAc
# Method in brief: as §1
# [11] = target: Gal(b1-3)GalNAc(b1-3)Gal(a1-4)Gal(b1-4)Glc
# Method in brief: as §1
# [12] = target: Gal(b1-3)GalNAc(b1-4)[Neu5Ac(a2-3)]Gal(b1-4)Glc
# Method in brief: as §1
# [13] = target: Gal(b1-3)GlcNAc(b1-2)Man(a1-3)[Gal(b1-3)GlcNAc(b1-2)Man(a1-6)]Man(b1-4)GlcNAc(b1-4)GlcNAc
# Method in brief: as §1
# [14] = target: Gal(b1-3)GlcNAc(b1-3)Gal(b1-4)GlcNAc(b1-6)[Gal(b1-3)GlcNAc(b1-3)]Gal(b1-4)Glc
# Method in brief: as §1
# [15] = target: Gal(b1-3)GlcNAc6S
# Method in brief: as §1
# [16] = target: Gal(b1-3)[Fuc(a1-4)]GlcNAc(b1-6)GalNAc
# Method in brief: as §1
# [17] = target: Gal(b1-3)[GlcNAc(b1-6)]GalNAc
# Method in brief: as §1
# [18] = target: Gal(b1-3)[Neu5Ac(a2-6)]GlcNAc(b1-4)Gal(b1-4)Glc
# Method in brief: as §1
# [19] = target: Gal(b1-4)GlcNAc(b1-2)Man(a1-3)[Man(a1-6)]Man(b1-4)GlcNAc(b1-4)GlcNAc
# Method in brief: as §1
# [20] = target: Gal(b1-4)GlcNAc(b1-2)[Gal(b1-4)GlcNAc(b1-6)]Man(a1-6)[Gal(b1-4)GlcNAc(b1-2)Man(a1-3)]Man(b1-4)GlcNAc(b1-4)[Fuc(a1-6)]GlcNAc
# Method in brief: as §1
# [21] = target: Gal(b1-4)GlcNAc(b1-3)Gal(b1-3)GalNAc
# Method in brief: as §1
# [22] = target: Gal(b1-4)GlcNAc(b1-3)Gal(b1-4)GlcNAc(b1-3)Gal(b1-4)GlcNAc(b1-2)Man(a1-3)[Gal(b1-4)GlcNAc(b1-3)Gal(b1-4)GlcNAc(b1-3)Gal(b1-4)GlcNAc(b1-2)Man(a1-6)]Man(b1-4)GlcNAc(b1-4)GlcNAc
# Method in brief: as §1
# [23] = target: Gal(b1-4)GlcNAc(b1-3)Gal(b1-4)GlcNAc(b1-3)Gal(b1-4)GlcNAc(b1-3)Gal(b1-4)GlcNAc(b1-2)Man(a1-3)[Gal(b1-4)GlcNAc(b1-3)Gal(b1-4)GlcNAc(b1-3)Gal(b1-4)GlcNAc(b1-3)Gal(b1-4)GlcNAc(b1-2)Man(a1-6)]Man(b1-4)GlcNAc(b1-4)[Fuc(a1-6)]GlcNAc
# Method in brief: as §1
# [24] = target: Gal(b1-4)GlcNAc(b1-3)Gal(b1-4)GlcNAc(b1-3)Gal(b1-4)GlcNAc(b1-3)Gal(b1-4)GlcNAc(b1-3)Gal(b1-4)GlcNAc(b1-2)[Gal(b1-4)GlcNAc(b1-3)Gal(b1-4)GlcNAc(b1-3)Gal(b1-4)GlcNAc(b1-3)Gal(b1-4)GlcNAc(b1-3)Gal(b1-4)GlcNAc(b1-6)]Man(a1-6)[Gal(b1-4)GlcNAc(b1-3)Gal(b1-4)GlcNAc(b1-3)Gal(b1-4)GlcNAc(b1-3)Gal(b1-4)GlcNAc(b1-3)Gal(b1-4)GlcNAc(b1-2)Man(a1-3)]Man(b1-4)GlcNAc(b1-4)[Fuc(a1-6)]GlcNAc
# Method in brief: as §1
# [25] = target: Gal(b1-4)GlcNAc6P
# Method in brief: as §1
# [26] = target: Gal(b1-6)Gal
# Method in brief: as §1
# [27] = target: Gal3S(b1-3)GalNAc
# Method in brief: as §1
# [28] = target: Gal3S(b1-3)GlcNAc
# Method in brief: as §1
# [29] = target: Gal6S(b1-4)GlcNAc
# Method in brief: as §1
# [30] = target: GalNAc(a1-3)GalNAc(b1-3)Gal(a1-4)Gal(b1-4)Glc
# Method in brief: as §1
# [31] = target: GalNAc(b1-3)Gal(a1-4)Gal(b1-4)GlcNAc
# Method in brief: as §1
# [32] = target: Glc(a1-4)Glc(a1-4)Glc(a1-4)Glc
# Method in brief: as §1
# [33] = target: GlcNAc(b1-2)[GlcNAc(b1-4)]Man(a1-3)[GlcNAc(b1-4)][GlcNAc(b1-2)[GlcNAc(b1-6)]Man(a1-6)]Man(b1-4)GlcNAc(b1-4)[Fuc(a1-6)]GlcNAc
# Method in brief: as §1
# [34] = target: GlcNAc(b1-3)Gal(b1-4)GlcNAc(b1-3)Gal(b1-4)GlcNAc(b1-2)[GlcNAc(b1-3)Gal(b1-4)GlcNAc(b1-3)Gal(b1-4)GlcNAc(b1-6)]Man(a1-6)[GlcNAc(b1-3)Gal(b1-4)GlcNAc(b1-3)Gal(b1-4)GlcNAc(b1-2)Man(a1-3)]Man(b1-4)GlcNAc(b1-4)[Fuc(a1-6)]GlcNAc
# Method in brief: as §1
# [35] = target: GlcNAc(b1-3)Gal(b1-4)GlcNAc(b1-6)[GlcNAc(b1-3)]Gal(b1-4)GlcNAc
# Method in brief: as §1
# [36] = target: Man(a1-3)[Man(a1-6)]Man(a1-6)[Man(a1-3)]Man
# Method in brief: as §1
# [37] = target: Man(a1-3)[Man(a1-6)]Man(a1-6)[Man(a1-3)]Man(b1-4)GlcNAc(b1-4)GlcNAc
# Method in brief: as §1
# [38] = target: Neu5Ac(a2-3)Gal(b1-3)GlcNAc(b1-4)Gal(b1-4)Glc
# Method in brief: as §1
# [39] = target: Neu5Ac(a2-3)Gal(b1-4)Glc
# Method in brief: as §1
# [40] = target: Neu5Ac(a2-3)Gal(b1-4)GlcNAc(b1-3)GalNAc
# Method in brief: as §1
# [41] = target: Neu5Ac(a2-3)Gal(b1-4)[Fuc(a1-3)]GlcNAc(b1-6)[Gal(b1-3)]GalNAc
# Method in brief: as §1
# [42] = target: Neu5Ac(a2-6)Gal(b1-4)GlcNAc(b1-2)Man(a1-3)[Man(a1-6)]Man(b1-4)GlcNAc(b1-4)GlcNAc
# Method in brief: as §1
# [43] = target: Neu5Ac(a2-6)Gal(b1-4)GlcNAc(b1-3)Gal(b1-4)GlcNAc(b1-6)[Gal(b1-3)]GalNAc
# Method in brief: as §1
# [44] = target: Neu5Ac(a2-6)GalNAc(b1-4)GlcNAc6S
# Method in brief: as §1
# [45] = target: Neu5Ac(a2-8)Neu5Ac(a2-8)Neu5Ac
# Method in brief: as §1
# [46] = target: Neu5Gc(a2-3)Gal(b1-3)[Fuc(a1-4)]GlcNAc
# Method in brief: as §1
# [47] = target: Neu5Gc(a2-3)Gal(b1-4)GlcNAc
# Method in brief: as §1
binder,measurement,setting,value
SBD-G4S3-SBD (protein) MASIPSSASVQLDSYNYDGSTFSGKIYVKNIAYSKKVTVVYADGSDNWNNNGNIIAASFSGPISGSNYEYWTFSASVKGIKEFYIKYEVSGKTYYDNNNSANYQVSTGGGGSGGGGSGGGGSEFASIPSSASVQLDSYNYDGSTFSGKIYVKNIAYSKKVTVVYADGSDNWNNNGNIIAASFSGPISGSNYEYWTFSASVKGIKEFYIKYEVSGKTYYDNNNSANYQVST,glycan array binding signal (z-score),[1],-0.396
same,glycan array binding signal (z-score),[2],-0.362
same,glycan array binding signal (z-score),[3],0.033
same,glycan array binding signal (z-score),[4],1.17
same,glycan array binding signal (z-score),[5],6.16
same,glycan array binding signal (z-score),[6],4.46
same,glycan array binding signal (z-score),[7],2
same,glycan array binding signal (z-score),[8],-0.355
same,glycan array binding signal (z-score),[9],7.53
same,glycan array binding signal (z-score),[10],0.036
same,glycan array binding signal (z-score),[11],-0.324
same,glycan array binding signal (z-score),[12],-0.263
same,glycan array binding signal (z-score),[13],4.15
same,glycan array binding signal (z-score),[14],-0.42
same,glycan array binding signal (z-score),[15],-0.404
same,glycan array binding signal (z-score),[16],4.38
same,glycan array binding signal (z-score),[17],-0.371
same,glycan array binding signal (z-score),[18],-0.092
same,glycan array binding signal (z-score),[19],-0.387
same,glycan array binding signal (z-score),[20],4.53
same,glycan array binding signal (z-score),[21],-0.052
same,glycan array binding signal (z-score),[22],1.38
same,glycan array binding signal (z-score),[23],7.46
same,glycan array binding signal (z-score),[24],8.43
same,glycan array binding signal (z-score),[25],-0.348
same,glycan array binding signal (z-score),[26],-0.136
same,glycan array binding signal (z-score),[27],-0.369
same,glycan array binding signal (z-score),[28],-0.406
same,glycan array binding signal (z-score),[29],4.01
same,glycan array binding signal (z-score),[30],-0.403
same,glycan array binding signal (z-score),[31],-0.37
same,glycan array binding signal (z-score),[32],5.44
same,glycan array binding signal (z-score),[33],-0.39
same,glycan array binding signal (z-score),[34],-0.26
same,glycan array binding signal (z-score),[35],-0.406
same,glycan array binding signal (z-score),[36],-0.125
same,glycan array binding signal (z-score),[37],-0.351
same,glycan array binding signal (z-score),[38],-0.389
same,glycan array binding signal (z-score),[39],-0.399
same,glycan array binding signal (z-score),[40],-0.327
same,glycan array binding signal (z-score),[41],4.53
same,glycan array binding signal (z-score),[42],0.556
same,glycan array binding signal (z-score),[43],-0.221
same,glycan array binding signal (z-score),[44],-0.365
same,glycan array binding signal (z-score),[45],-0.377
same,glycan array binding signal (z-score),[46],-0.366
same,glycan array binding signal (z-score),[47],-0.326

# Reference: the supplement of paper PMC8728848
